FBW7 activator: activators of human E3 ligase FBW7 | Q969H0 | AlphaScreen FBW7–phospho-cyclin E peptide binding, activator screen | normalized activity (activation), % at 26.1 µM | actives 0.13% (n = 650,000) | AID 1259310; in the data active means normalized activity above about 1.9%;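 further: purified mutant Fbw7 with reduced substrate affinity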
Target sequence (Q969H0 whole entry, looked up): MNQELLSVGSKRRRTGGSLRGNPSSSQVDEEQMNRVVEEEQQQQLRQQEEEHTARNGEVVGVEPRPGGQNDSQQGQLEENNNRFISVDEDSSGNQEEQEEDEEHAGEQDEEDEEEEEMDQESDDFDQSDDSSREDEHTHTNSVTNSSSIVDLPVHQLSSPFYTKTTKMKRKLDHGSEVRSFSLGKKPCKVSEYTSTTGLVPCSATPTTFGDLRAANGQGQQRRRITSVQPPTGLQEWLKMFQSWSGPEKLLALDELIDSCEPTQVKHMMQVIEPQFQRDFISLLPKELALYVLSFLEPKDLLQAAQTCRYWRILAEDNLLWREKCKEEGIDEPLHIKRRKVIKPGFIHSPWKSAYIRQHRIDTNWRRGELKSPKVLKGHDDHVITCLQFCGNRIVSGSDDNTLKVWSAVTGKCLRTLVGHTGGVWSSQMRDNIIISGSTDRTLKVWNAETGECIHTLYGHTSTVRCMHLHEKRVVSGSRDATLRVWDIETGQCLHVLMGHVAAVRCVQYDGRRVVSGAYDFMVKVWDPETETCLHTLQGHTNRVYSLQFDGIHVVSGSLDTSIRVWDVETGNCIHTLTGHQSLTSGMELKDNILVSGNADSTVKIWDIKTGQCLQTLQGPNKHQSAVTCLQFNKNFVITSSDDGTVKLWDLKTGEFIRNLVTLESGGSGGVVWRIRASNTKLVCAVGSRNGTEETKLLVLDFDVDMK
TEAD-YAP inh: TEAD-YAP interaction inhibition. HEK-TIYL cells, TEAD-Gal4/YAP UAS-luciferase luminescence. inhibition, % at 9.12 µM. actives 1.4% (n = 640,000); in the data active means inhibition above about 32%;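 further: 0% = median of test compound wells and 100% = reference inhibitor wells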
GPR151 ag: human GPR151 activation; Q8TDV0; PathHunter beta-arrestin GPR151 cells, luminescence; activation, % at 11.2 µM; actives 1% (n = 650,000); AID 1508602; in the data active means activation above about 4.9%;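 further: 0% = median of compound wells and 100% = cells with positive control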
MITF inh: human MITF inhibition, primary screen; O75030; AlphaScreen MITF homodimerization, bead proximity signal; inhibition, % at 2.6 µM; actives 0.91% (n = 650,000); AID 1259374; in the data active means inhibition above about 50%;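 further: 0% = vehicle wells with protein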
MITF confirm: human MITF inhibition, confirmation; shares compounds with MITF inh; inhibition, % at 2.6 µM; actives 16% (n = 4,700); AID 1259372; AlphaScreen MITF homodimerization, biotin/His-MITF beads;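 active means inhibition above a cutoff derived from the DMSO control wells, cut at about 28% in these data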;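 further: 0% = MITF dimer wells with DMSO only; inhibitors lower the bead chemiluminescence by keeping MITF from dimerizing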
AS interf DR: counter-screen: compounds optically interfering with AlphaScreen; shares compounds with MITF inh; actives 6% (n = 480); AID 1259373; AlphaScreen optical interference counterscreen, cell-free; IC50, µM; call rule not given here
AS interf ctr: counter-screen: compounds optically interfering with AlphaScreen; inhibition, % at 2.6 µM; LysRS AlphaScreen counterscreen, signal interference, triplicate; shares compounds with MITF inh; actives 7.6% (n = 4,700);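 active means inhibition above a cutoff derived from the DMSO control wells, cut at about 30% in these data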
* = called active by the depositor. Only some compounds are listed: those with a hit (about 3.5% of all), similar ones and a draw of the others.

`CCCCN1C(=O)C2C(C(=O)Nc3ccc(Cl)c(Cl)c3)C3C=CC2(O3)C1C(=O)NC1CCCCC1` (stereo not drawn) gave FBW7 activator 0, TEAD-YAP inh 3, GPR151 ag -2 and MITF inh 16.
COc1cc(C2C(C#N)=C(N)N(c3ccc(Br)cc3)C3=C2C(=O)CCC3)cc(OC)c1OC (stereo not drawn) was read as FBW7 activator 0, TEAD-YAP inh 20, GPR151 ag -1 and MITF inh 10.
For Cc1cc(C)cc(NC(=O)C(C)N2C(=O)c3ccccc3C2=O)c1 (stereo not drawn) the results were FBW7 activator 0, TEAD-YAP inh 1, GPR151 ag 2 and MITF inh 0.
Screening CCOc1ccccc1NC(=O)CSc1nnc(-c2ccoc2C)n1CC1CCCO1 (stereo not drawn) returned FBW7 activator 0, TEAD-YAP inh 10, GPR151 ag 1 and MITF inh 6.
Screening O=C(NC(=S)NNC(=O)c1ccccc1O)c1cccs1 returned FBW7 activator 0, TEAD-YAP inh 10, GPR151 ag 1, MITF inh 78*, MITF confirm 26 and AS interf ctr 100*.
`COc1cc(OC)cc(C(=O)N2CCN(C3CCCCCC3)CC2)c1` gave FBW7 activator 0, TEAD-YAP inh 0, GPR151 ag 2, MITF inh 59*, MITF confirm 0 and AS interf ctr 12.
Screening C=CCN1C(=O)CC(C(=O)OC)C12CCN(Cc1c[nH]c3ccccc13)CC2 (stereo not drawn) returned FBW7 activator 0, TEAD-YAP inh 3, GPR151 ag 0 and MITF inh 9.
`O=C1c2ccccc2C(=O)N1CCCCN(C(=O)c1cc([N+](=O)[O-])ccc1Cl)c1ccc(Cl)cc1` gave FBW7 activator 0, TEAD-YAP inh 11, GPR151 ag 0, MITF inh 68*, MITF confirm 6 and AS interf ctr 11.
`O=C(Nc1nc(-c2ccccn2)cs1)C12CC3CC(CC(O)(C3)C1)C2` gave FBW7 activator 0, TEAD-YAP inh -4, GPR151 ag -3, MITF inh 55*, MITF confirm 61* and AS interf ctr 100*.
CCOC(=O)N1CCC(N2C(=O)c3ccccc3C2Nc2ccccc2C(=O)OC)CC1 (stereo not drawn) was read as FBW7 activator 0, TEAD-YAP inh 2, GPR151 ag -1, MITF inh 62*, MITF confirm 3 and AS interf ctr 13.
Screening CSC1=NSC2=NC(=O)/C(=C\c3ccc(C)o3)C(=N)N12 returned FBW7 activator 0, TEAD-YAP inh -26, GPR151 ag -2 and MITF inh 17.
`CCCOC(=O)c1ccc(Br)c([N+](=O)[O-])c1` gave FBW7 activator 0, TEAD-YAP inh 8, GPR151 ag 1 and MITF inh -1.
For O=C(CNS(=O)(=O)c1ccc(Br)cc1)Nc1cccc(F)c1 the results were FBW7 activator 0, TEAD-YAP inh -1, GPR151 ag 1 and MITF inh 12.
Screening COCCCNc1ncnc2sc(C)c(C)c12 returned FBW7 activator 0, TEAD-YAP inh -6, GPR151 ag 1, MITF inh 68*, MITF confirm -3 and AS interf ctr 3.
O=C(O)c1coc(CNC(=O)c2cocc2C(=O)O)c1 was read as FBW7 activator 0, TEAD-YAP inh 9, GPR151 ag 0, MITF inh 64*, MITF confirm 50*, AS interf DR >6.5 and AS interf ctr 14.
For Cc1cc(C(C)(C)C)ccc1OCCOCCN1CCOCC1 the results were FBW7 activator 0, TEAD-YAP inh 3, GPR151 ag 1, MITF inh 73*, MITF confirm -12 and AS interf ctr 11.
Screening Cc1ccc(NC(=O)CC2S/C(=N\N=C3\CSC(=O)N3)NC2=O)cc1 (stereo not drawn) returned FBW7 activator 0, TEAD-YAP inh -8, GPR151 ag 1, MITF inh 82*, MITF confirm 68* and AS interf ctr 100*.
Screening CC1CN(CC(=O)Nc2ccc(F)cc2)CC(C)O1 (stereo not drawn) returned FBW7 activator 0, TEAD-YAP inh 4, GPR151 ag 3, MITF inh 55*, MITF confirm 13 and AS interf ctr 13.
CCC(=O)NC(c1ccc2c(c1)OCO2)c1cc(Cl)c2cccnc2c1O (stereo not drawn) was read as FBW7 activator 0, TEAD-YAP inh 5, GPR151 ag -1 and MITF inh 14.
For CCN(CC)c1nc(N)nc(Nc2ccncn2)n1 the results were FBW7 activator 0, TEAD-YAP inh -6, GPR151 ag 4 and MITF inh 9.
Screening COc1ccccc1OCC(=O)OCc1c(C)noc1C returned FBW7 activator 0, TEAD-YAP inh -2, GPR151 ag 2 and MITF inh 0.
`COC(=O)c1ccc(C(=O)OC)c(NC(=O)c2cccs2)c1` gave FBW7 activator 0, TEAD-YAP inh 12, GPR151 ag 0 and MITF inh 8.
CN1CCCN(Cc2coc3c(Cl)cc(Cl)cc3c2=O)CC1 was read as FBW7 activator 0, TEAD-YAP inh -9, GPR151 ag 0, MITF inh 55*, MITF confirm -11 and AS interf ctr -3.
Screening CCCNc1nc(Nc2ccccc2)c2cnn(C)c2n1 returned FBW7 activator 0, TEAD-YAP inh 2, GPR151 ag -1, MITF inh 112*, MITF confirm 17 and AS interf ctr 12.
Screening O=c1[nH]c2ccccc2n1CN1CCOCC1 returned FBW7 activator 0, TEAD-YAP inh -3, GPR151 ag 2, MITF inh 90*, MITF confirm 5 and AS interf ctr 11.
For CC(C)NC(=O)NC(=O)COc1ccccc1C#N the results were FBW7 activator 0, TEAD-YAP inh -35, GPR151 ag -1 and MITF inh -5.
`C=CCN1C(=O)NC(=O)/C(=C/C=C/c2ccco2)C1=O` gave FBW7 activator 0, TEAD-YAP inh 9, GPR151 ag 2 and MITF inh 26.
COc1ccc(Nc2cnn(C34CC5CC(CC(C5)C3)C4)c(=O)c2Cl)cc1OC was read as FBW7 activator 0, TEAD-YAP inh 3, GPR151 ag -1 and MITF inh 11.
CN(CCC(N)=O)Cc1ccc(F)cc1 was read as FBW7 activator 0, TEAD-YAP inh 11, GPR151 ag -3, MITF inh 56*, MITF confirm -12 and AS interf ctr -8.
`O=C(O)CCCNC(=O)/C=C/c1ccco1` gave FBW7 activator 0, TEAD-YAP inh 3, GPR151 ag 1, MITF inh 62*, MITF confirm 59*, AS interf DR >6.5 and AS interf ctr 3.
For COc1cc(Br)cc2c1OC(c1ccc3c(c1)OCO3)C([N+](=O)[O-])=C2 (stereo not drawn) the results were FBW7 activator 0, TEAD-YAP inh -22, GPR151 ag -1 and MITF inh 10.
Screening CN(C)CCN(C)Cc1cccc2ccccc12 returned FBW7 activator 0, TEAD-YAP inh 4, GPR151 ag 1, MITF inh 60*, MITF confirm -1 and AS interf ctr 1.
